Experiment [1] in a line: qHTS assay to identify aromatase inhibitors - cell viability counter screen (AID 743084).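 Further: cells stimulated with testosterone during compound exposure; nearly all actives have a fitted effect of over 55% in size.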
For experiment [2], the target named is Aryl hydrocarbon receptor (Homo sapiens) (UniProt P35869). Nature of the experiment: qHTS assay to identify small molecule that activate the aryl hydrocarbon receptor (AhR) signaling pathway (AID 743085). Further: nearly all actives have a fitted effect of over 15% in size. Further: potency means the concentration at half of the fitted maximal effect.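 On activation: HG2L7.5c1 human HepG2 liver cells with stably integrated DRE-driven firefly reporter; series mostly up to about 70 µM.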 The method in brief: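 24 h compound exposure, 37C, HepG2-derived HG2L7.5c1 cells with DRE-responsive luciferase. Readouts: fluorescence viability, then luminescence at room temperature after 30 min.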
Sequence of Aryl hydrocarbon receptor (Homo sapiens) (P35869 whole entry, looked up): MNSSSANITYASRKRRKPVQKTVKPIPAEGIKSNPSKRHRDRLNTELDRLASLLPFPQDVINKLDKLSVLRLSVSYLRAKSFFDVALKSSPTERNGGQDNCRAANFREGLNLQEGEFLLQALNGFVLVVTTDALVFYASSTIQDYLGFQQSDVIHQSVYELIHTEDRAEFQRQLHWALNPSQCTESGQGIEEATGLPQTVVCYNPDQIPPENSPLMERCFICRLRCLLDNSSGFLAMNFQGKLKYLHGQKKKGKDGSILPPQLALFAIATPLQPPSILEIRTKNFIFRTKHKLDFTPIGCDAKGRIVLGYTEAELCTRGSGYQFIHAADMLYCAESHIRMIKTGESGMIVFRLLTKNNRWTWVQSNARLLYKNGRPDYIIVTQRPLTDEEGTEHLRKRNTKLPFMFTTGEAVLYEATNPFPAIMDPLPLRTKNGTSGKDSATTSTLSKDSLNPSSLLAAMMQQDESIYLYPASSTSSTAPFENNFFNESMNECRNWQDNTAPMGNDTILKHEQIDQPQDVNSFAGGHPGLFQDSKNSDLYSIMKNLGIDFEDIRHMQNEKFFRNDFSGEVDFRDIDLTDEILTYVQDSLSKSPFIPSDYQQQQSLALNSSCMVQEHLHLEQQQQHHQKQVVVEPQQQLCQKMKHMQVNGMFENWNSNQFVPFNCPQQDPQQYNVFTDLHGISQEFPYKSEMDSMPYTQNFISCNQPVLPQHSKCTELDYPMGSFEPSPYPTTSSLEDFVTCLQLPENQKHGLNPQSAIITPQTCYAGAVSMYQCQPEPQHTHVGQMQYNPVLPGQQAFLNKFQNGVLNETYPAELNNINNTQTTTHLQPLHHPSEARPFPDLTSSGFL
On the technique in general: In qHTS, concentration-response curves come from the screen itself.

A short description of experiment [3]: qHTS assay to identify small molecule that activate the aryl hydrocarbon receptor (AhR) signaling pathway - cell viability counter screen (AID 743086).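 Further: HepG2 liver cells carrying the AhR DRE luciferase reporter; series mostly up to about 70 µM; nearly all actives have a fitted effect of over 45% in size.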 The method in brief:
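HepG2-AhR-luc (HG2L7.5c1) cells, 4000/well, treated 24 h at 37 C with compound; viability measured as CellTiter-Fluor fluorescence after 30 min in the same wells as the luciferase read.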

Experiment [4] concerns the target Peroxisome proliferator-activated receptor gamma (Homo sapiens) (UniProt P37231). Nature of the experiment: qHTS assay to identify small molecule agonists of the peroxisome proliferator-activated receptor gamma (PPARg) signaling pathway (AID 743094; active means well fitted activation curve with a large enough effect in the signal ratio in the repeat runs, not every such curve was filed as active; the % refers to the signal ratio). In outline:
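Reporter activation was scored by fluorescence of cleaved LiveBLAzer B/G substrate (1 h, room temperature) in PPARg-bla HEK293H cells previously treated 17 h at 37C with DMSO-dissolved compounds.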

For experiment [5] the target is unchanged. In words: qHTS assay to identify small molecule antagonists of the peroxisome proliferator-activated receptor gamma (PPARg) signaling pathway (AID 743191; calls by dose curve; further: series mostly up to about 63 µM; nearly all actives have a fitted effect of over 30% in size). In outline:
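GeneBLAzer PPARg UAS-bla HEK293H cells, 5 h post-plating, exposed to compounds 17 h at 37C. LiveBLAzer B/G FRET substrate added for 1 h at room temperature; beta-lactamase reporter read by fluorescence intensity.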

Experiment [6] can be described thus: qHTS assay to identify small molecule antagonists of the peroxisome proliferator-activated receptor gamma (PPARg) signaling pathway - cell viability counter screen (AID 743194). Further: nearly all actives have a fitted effect of over 55% in size. The method in brief: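 Cytotoxicity counter screen in PPARg-bla HEK293H cells, same wells as reporter assay. Compounds plus 50 nM rosiglitazone (final) for 17 h at 37 C, then viability read by CellTiter-Glo luminescence.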

Experiment [7] can be described thus: qHTS assay for small molecule agonists of the antioxidant response element (ARE) signaling pathway (AID 743202; active means well fitted activation curve with a large enough effect in the signal ratio in the repeat runs, not every such curve was filed as active; the % refers to the signal ratio; further: potency means the concentration at half of the fitted maximal effect). The method in brief:
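HepG2 ARE-bla cells; 16 h treatment at 37 C; FRET-based beta-lactamase fluorescence read after 2 h substrate incubation at room temperature.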

A short description of experiment [8]: qHTS assay for small molecule agonists of the antioxidant response element (ARE) signaling pathway - cell viability counter screen (AID 743203; calls by dose curve; further: nearly all actives have a fitted effect of over 55% in size). The method in brief: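 Viability counter screen: stably transfected ARE-bla HepG2 line, 16 hrs compound exposure at 37C/5% CO2, ATP-based CellTiter-Glo luminescence measured in the reporter wells.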
The nature of experiment [9]: qHTS assay for small molecule activators of the heat shock response signaling pathway - cell viability counter screen (AID 743209). Further: nearly all actives have a fitted effect of over 50% in size. In outline: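 Viability of HSE-bla HeLa cells is measured with CellTiter-Glo in the wells already used for the reporter read. Compound exposure lasts 5 h at 37 C, and luminescence is read after 30 min at room temperature.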
Experiment [10] is described as follows: qHTS assay for small molecule activators of the heat shock response signaling pathway (AID 743210; active means well fitted activation curve with a large enough effect in the signal ratio in the repeat runs, with a control signal flat, not every such curve was filed as active; the % refers to the signal ratio;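 further: HeLa cells with beta-lactamase reporter driven by heat shock elements; series mostly up to about 63 µM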). In outline:
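Following overnight attachment, HSE-bla HeLa cells received test compounds for 5 h at 37 C; beta-lactamase activity was then detected via FRET substrate fluorescence.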

Results filed as inconclusive are left out. Active and inactive are the calls of the source. Unless noted, the call rests on the fitted dose curve; in most records, active means well fitted curve in the direction sought with a large enough effect in the repeat runs; inconclusive means weak or mixed curves; inactive means no such curve, though single readings can be large; an effect the other way counts as inactive or inconclusive.

Sequence of Peroxisome proliferator-activated receptor gamma (Homo sapiens) (P37231 whole entry, looked up): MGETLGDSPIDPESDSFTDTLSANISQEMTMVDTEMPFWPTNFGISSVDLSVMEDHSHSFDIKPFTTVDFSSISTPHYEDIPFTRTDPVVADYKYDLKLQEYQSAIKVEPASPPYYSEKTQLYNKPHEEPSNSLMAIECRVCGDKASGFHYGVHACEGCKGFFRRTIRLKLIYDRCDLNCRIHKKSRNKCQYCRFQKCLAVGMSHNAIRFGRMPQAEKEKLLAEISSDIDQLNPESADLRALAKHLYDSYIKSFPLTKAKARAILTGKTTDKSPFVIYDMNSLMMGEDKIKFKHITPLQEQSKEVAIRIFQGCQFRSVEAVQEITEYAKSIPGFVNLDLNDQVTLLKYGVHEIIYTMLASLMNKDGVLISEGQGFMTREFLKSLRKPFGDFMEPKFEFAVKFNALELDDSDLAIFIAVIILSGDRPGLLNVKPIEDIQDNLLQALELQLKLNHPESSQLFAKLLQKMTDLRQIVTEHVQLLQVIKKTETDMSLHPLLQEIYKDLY

Regarding `CC(N)C(=O)OC(C)(C)Cc1ccc(Cl)cc1` (configuration not stated), the Potency entry in [1], in [2], in experiment [3], in [5] and in experiment [7] was “inactive” throughout. Further, the outcome in experiment [4], in experiment [6], in experiment [8] and in experiment [9] was inactive.
Take `OC[C@H](Cc1cccc(O)c1)[C@H](CO)Cc1cccc(O)c1`: the Potency result in [1], in [2], in experiment [3] and in experiment [5] was “inactive” each time. Also, the molecule was called inactive in experiment [4], in experiment [6], in experiment [8] and in experiment [9].
As for `Cc1nc2n(c(=O)c1CCN1CCC(c3noc4cc(F)ccc34)CC1)CCC[C@H]2O`, the Potency entry in experiment [1], in experiment [2], in [3], in [5] and in experiment [7] was “inactive” in each case. The call in experiment [4], in [6], in [8], in [9] and in [10] was inactive.
In the case of `CCCC(=O)C(C)=O`, the Potency result in experiment [1], in experiment [2], in experiment [3], in experiment [5] and in [7] was “inactive” each time. The result in experiment [4], in [6], in experiment [8], in experiment [9] and in experiment [10] was inactive.
`CC(=O)c1ccc2c(c1)Cc1ccccc1-2`: the Potency entry in experiment [1], in [3] and in experiment [5] was “inactive” each time. The Potency in experiment [2] is 54.5 µM (active); in experiment [7], 7.7 µM (active). Moreover, the molecule was called inactive in [4], in [6], in experiment [8], in experiment [9] and in experiment [10].
Turning to `CC(C)C(=O)OCCc1ccccc1`, the Potency entry in experiment [1], in experiment [2], in [3], in experiment [5] and in experiment [7] was “inactive” throughout. The molecule was called inactive in experiment [4], in experiment [6], in experiment [8], in experiment [9] and in experiment [10].
In the case of `O=S(=O)(O)c1ccc2cc(O)c(S(=O)(=O)O)cc2c1`, the Potency result in [1], in [2], in experiment [3], in [5] and in experiment [7] was “inactive” throughout. For the same molecule, the call in [4], in experiment [6], in experiment [8], in [9] and in experiment [10] was inactive.
On to `C=C(C)C1CCC(C)(O)CC1` (configuration not stated), for which the Potency result in experiment [1], in [2], in experiment [3] and in experiment [5] was “inactive” throughout. In addition, the outcome in experiment [4], in experiment [6], in experiment [8] and in experiment [9] was inactive.
As for `Cc1c(I)c(=O)n(-c2ccccc2)n1C`, the Potency entry in [1], in experiment [2], in experiment [3], in experiment [5] and in experiment [7] was “inactive” in each case. In addition, the outcome in [4], in experiment [6], in experiment [8], in experiment [9] and in [10] was inactive.
Consider `COc1cc(C(=S)N2CCOCC2)cc(OC)c1OC`, for which the Potency entry in experiment [1], in experiment [2], in [3], in experiment [5] and in experiment [7] was “inactive” each time. Moreover, the molecule was called inactive in experiment [4], in experiment [6], in experiment [8], in experiment [9] and in experiment [10].
In the case of `COCCOCCOCCOCCOCCO`, the Potency result in experiment [1], in [2], in experiment [3], in experiment [5] and in [7] was “inactive” each time. Further, the outcome in [4], in experiment [6], in [8] and in [9] was inactive.
`Cc1ccccc1OCC(O)CO` (configuration not stated): the Potency result in experiment [1], in experiment [2], in [3], in [5] and in experiment [7] was “inactive” throughout. Besides, the call in experiment [4], in experiment [6], in experiment [8], in experiment [9] and in experiment [10] was inactive.
`CC(=O)/C=C/C1C(C)=CCC(C)C1(C)C` (configuration not stated): the Potency entry in [1], in experiment [2], in experiment [3] and in [5] was “inactive” throughout. The outcome in [4], in experiment [6], in experiment [8] and in [9] was inactive.
In the case of `ClCCCl`, the Potency result in experiment [1], in [2], in experiment [3], in experiment [5] and in experiment [7] was “inactive” in each case. The outcome in experiment [4], in [6], in [8], in experiment [9] and in [10] was inactive.
Turning to `CC(C)CCCC(C)(C)O`, the Potency result in experiment [1], in experiment [2], in experiment [3], in [5] and in experiment [7] was “inactive” in each case. The result in experiment [4], in [6], in experiment [8] and in [9] was inactive.
As to `C[C@@H](Oc1ccc(CNC(=O)c2cccnc2Oc2ccc3c(c2)OCO3)c(F)c1)C(=O)O`, the Potency result in experiment [1], in experiment [2], in experiment [3], in experiment [5] and in [7] was “inactive” in each case. For the same molecule, the molecule was called inactive in experiment [4], in experiment [6], in experiment [8], in experiment [9] and in experiment [10].
In the case of `CCCCCCCCCC(C)=O`, the Potency result in experiment [1], in experiment [2], in experiment [3], in experiment [5] and in [7] was “inactive” throughout. Besides, the molecule was classed as inactive in [4], in experiment [6], in experiment [8], in experiment [9] and in [10].
Turning to `CC(=O)Nc1ccc(S(=O)(=O)Nc2ccc([N+](=O)[O-])cc2)cc1`, the Potency entry in experiment [1], in [2], in experiment [3] and in experiment [5] was “inactive” in each case. For the same molecule, the result in experiment [4], in experiment [6], in experiment [8] and in [9] was inactive.
For the molecule `O=S(=O)(O)c1cc(O)c2ccc(Nc3ccccc3)cc2c1`, the Potency entry in experiment [1], in experiment [2], in [3], in experiment [5] and in experiment [7] was “inactive” each time. In addition, the molecule was called inactive in [4], in experiment [6], in [8], in [9] and in experiment [10].
Regarding `CC(C)N(c1ccccc1)C(C)C`, the Potency result in experiment [1], in [2], in experiment [3], in experiment [5] and in [7] was “inactive” each time. Further, the outcome in [4], in [6], in experiment [8], in experiment [9] and in experiment [10] was inactive.
Turning to `Cc1cccc(C)c1NC(=O)c1ccccc1C(=O)O`, the Potency result in [1], in [2], in [3], in [5] and in experiment [7] was “inactive” in each case. The result in experiment [4], in experiment [6], in experiment [8], in experiment [9] and in [10] was inactive.
As to `COP(=O)(OC)OC(c1ccc(Cl)cc1)P(=O)(OC)OC` (configuration not stated), the Potency result in experiment [1], in experiment [2], in [3], in [5] and in experiment [7] was “inactive” each time. In addition, the outcome in experiment [4], in [6], in [8] and in [9] was inactive.
`Cc1ccc(C=O)cc1C`: the Potency entry in experiment [1], in experiment [2], in experiment [3], in [5] and in [7] was “inactive” throughout. Besides, the result in experiment [4], in experiment [6], in experiment [8], in experiment [9] and in experiment [10] was inactive.
With `CCN(C)C(=O)Oc1cccc([C@H](C)N(C)C)c1`, the Potency entry in experiment [1], in [2], in experiment [3], in experiment [5] and in experiment [7] was “inactive” throughout. For the same molecule, the call in experiment [4], in [6], in [8] and in experiment [9] was inactive.
Consider `C[C@H](CCC(=O)O)[C@H]1CC[C@H]2[C@@H]3C(=O)C[C@@H]4CC(=O)CC[C@]4(C)[C@H]3CC(=O)[C@]12C`, for which the Potency entry in [1], in experiment [2], in [3], in experiment [5] and in experiment [7] was “inactive” throughout. The result in experiment [4], in [6], in experiment [8], in experiment [9] and in [10] was inactive.

These data come from PubChem BioAssay (Tox21).
